Activity calls are given as the source filed them.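 Rule for the calls: active = mean duplicate potentiation above the buffer control mean plus 5 SD of buffer wells; inactive = the rest.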
target: Potassium voltage-gated channel subfamily KQT member 2 (Rattus norvegicus) (UniProt O88943); test: KCNQ2 thallium flux enhancement – KCNQ2-CHO-K1 cells, selectivity assay for KCNQ1 potentiator project (AID 493009); settings: FluxOR thallium flux fluorescence, at 10 µM; stronger effect = higher value, scaled: buffer 0, activator control 100;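 note: assay conditions were tuned for KCNQ1 rather than KCNQ2 modulators; signal is max minus min fluorescence divided by baseline after thallium stimulus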
Sequence (O88943 whole entry, looked up): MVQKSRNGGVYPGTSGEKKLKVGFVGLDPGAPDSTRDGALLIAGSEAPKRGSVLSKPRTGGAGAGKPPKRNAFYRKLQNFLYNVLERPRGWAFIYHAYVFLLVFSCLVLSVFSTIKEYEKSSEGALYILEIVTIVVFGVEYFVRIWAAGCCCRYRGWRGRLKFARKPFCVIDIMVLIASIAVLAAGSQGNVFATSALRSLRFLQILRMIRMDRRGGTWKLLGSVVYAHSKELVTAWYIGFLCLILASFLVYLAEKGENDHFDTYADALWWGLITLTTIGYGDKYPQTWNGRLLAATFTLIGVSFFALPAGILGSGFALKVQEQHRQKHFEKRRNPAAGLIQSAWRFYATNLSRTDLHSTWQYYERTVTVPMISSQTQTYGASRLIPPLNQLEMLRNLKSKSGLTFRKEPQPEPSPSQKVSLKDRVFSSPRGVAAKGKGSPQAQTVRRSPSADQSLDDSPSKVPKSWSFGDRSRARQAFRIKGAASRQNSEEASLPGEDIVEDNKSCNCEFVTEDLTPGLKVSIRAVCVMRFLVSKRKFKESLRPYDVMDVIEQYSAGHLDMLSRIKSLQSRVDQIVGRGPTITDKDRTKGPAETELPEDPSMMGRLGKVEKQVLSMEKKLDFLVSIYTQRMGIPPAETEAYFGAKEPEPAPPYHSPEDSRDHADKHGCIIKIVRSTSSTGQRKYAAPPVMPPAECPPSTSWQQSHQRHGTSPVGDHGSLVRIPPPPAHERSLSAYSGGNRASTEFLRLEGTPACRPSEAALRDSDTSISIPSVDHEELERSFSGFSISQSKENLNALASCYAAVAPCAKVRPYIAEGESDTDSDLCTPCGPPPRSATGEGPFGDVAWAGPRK

Row | SMILES | potentiation | outcome
1 | COc1ccc(/C=C2\SC(=O)NC2=S)cc1OC | 191% (active) | 
2 | Cc1ccc(-c2nc3ccccc3o2)cc1NC(=S)NC(=O)c1cc2ccccc2o1 |  | inactive
3 | O=C(CSc1nc2ccccc2s1)c1cc2ccccc2o1 |  | inactive
4 | O=C(c1ccc(S(=O)(=O)N2CCCC2)cc1)N1CCN(c2cccc(Cl)c2)CC1 |  | inactive
5 | O=C(CN1CCOCC1)N1CCN(c2nnc(-c3ccccc3)c3ccccc23)CC1 |  | inactive
6 | CCC(C)c1ccccc1NC(=S)NC(=O)c1ccco1 (centres undefined) | 431% (active) | 
7 | O=C(NC(=S)Nc1ccc(N2CCCCC2)cc1)c1cccs1 | 162% (active) | 
8 | Cc1cnc(NC(=O)c2ccc(-c3nc4ccccc4s3)o2)s1 |  | inactive
9 | Cc1csc(NC(=S)NC(=O)c2ccccc2)n1 | 156% (active) | 
10 | C=CCOc1ccc(/C=C2\SC(=S)N(NS(=O)(=O)c3ccc(C)cc3)C2=O)cc1 | 852% (active) | 
11 | CSc1nc(C)cc(OCC(=O)N/N=C/c2ccccc2O)n1 |  | inactive
12 | CC1CCc2c(sc3[nH]c(=S)n(C)c(=O)c23)C1 (centres undefined) | 552% (active) | 
13 | COc1ccc(C(=O)O/N=C(\N)Cc2ccc(Cl)cc2)cc1OC |  | inactive
14 | Cc1cc(Nc2cc(N3CCN(C)CC3)nc(Sc3ccc(NC(=O)C4CC4)cc3)n2)n[nH]1 | 144% (active) | 
15 | CC(C)(C)c1ccc(Oc2ccc(N)cn2)cc1 | 282% (active) | 
16 | COc1cc2c(cc1OC)CN(C(=O)CNC(=O)c1ccc(OC(F)F)cc1)CC2 |  | inactive
17 | Cc1cccc(CC2CC(=O)N(c3ccc(C)cc3Br)C2=O)c1 (centres undefined) |  | inactive
18 | Cc1ccccc1NC(=O)C(=O)NNC(=O)COc1ccc2ccccc2c1 | 300% (active) | 
19 | Cc1cc(C(=O)N/N=C/C=C/c2ccc3c(c2)OCO3)n[nH]1 |  | inactive
20 | Cc1ccc(-c2ccc(C3C(C#N)=C(N)Oc4n[nH]c(C)c43)o2)cc1 (centres undefined) |  | inactive

Row | SMILES | potentiation | outcome
21 | CC(=O)c1cccc(NC(=S)NC(=O)c2ccc(Cl)cc2)c1 |  | inactive
22 | COc1ccc2nc(/N=C/c3c(C)[nH]n(-c4ccc(C)cc4C)c3=O)sc2c1 | 306% (active) | 
23 | COC(=O)c1ccc(C(=O)NC(=S)Nc2nc3c(s2)CCCC3)cc1 | 411% (active) | 
24 | C=CCn1c(O)c(N=NC(=S)Nc2ccccc2C)c2cc(S(=O)(=O)N3CCOCC3)ccc21 | 226% (active) | 
25 | O=C1/C(=C/c2cccc(F)c2)SC(=S)N1NS(=O)(=O)c1ccccc1 |  | inactive
26 | O=C1c2ccccc2NC(c2ccc(-c3cccc(Cl)c3)o2)N1O (centres undefined) |  | inactive
27 | O=C(NC(=S)Nc1ccccc1Cl)c1cncc(Br)c1 |  | inactive
28 | Cc1c(/C=N\NC(=O)c2ccc(F)cc2)cnn1C |  | inactive
29 | CCC1(c2ccccc2)NC(=O)N(CC(=O)Nc2ccccc2C(=O)N2CCCCC2)C1=O (centres undefined) |  | inactive
30 | Fc1ccccc1Nc1nc(Cl)nc(Cl)n1 |  | inactive
31 | O=C(CN1CCCC1)Nc1ccc2c(c1)CCC2 |  | inactive
32 | CN(C(=O)c1ccco1)c1nnc(-c2ccc(F)cc2)s1 |  | inactive
33 | Cc1ccc(NC(=S)N2CCC(N(C)CC3CCCO3)CC2)cc1 (centres undefined) |  | inactive
34 | Cc1cc(C)cc(-n2ccnc2SCC(=O)Nc2nccs2)c1 |  | inactive
35 | Cc1cc(C)cc(NC(=O)C(Sc2ncnc3ccccc23)c2ccccc2)c1 (centres undefined) |  | inactive
36 | COC(=O)C1C(=O)c2c([nH]c(C(=O)OCCSC)c2C)CC1C (centres undefined) |  | inactive
37 | CCn1nc(C)c(CNC(=O)C2CCC(=O)N(Cc3cccc(F)c3)C2)c1C (centres undefined) |  | inactive
38 | Cc1noc(C)c1CSc1ncnc2sc3c(c12)CCCCC3 | 178% (active) | 
39 | C=C(C)CNC(=O)c1ccc(OC2CCN(C(=O)COC)CC2)cc1 |  | inactive
